According to PubChem BioAssay:
The source made the active and inactive calls.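 Rule for the calls, unless noted: active = inhibition of the reporter signal at or above 50%; inactive = inhibition below 50%.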

Assays:
[1] = inhibitors of TNFa-induced NFkB p65 translocation, primary screen, imaging, HUVEC, MLSMR starter and 10KST1 sets (AID 438;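 active = inhibition above 20% together with a positive visual image hit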;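 note: compound added about 3h40 before a 20 min TNFalpha stimulation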;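 for inhibition: signal is the nuclear over cytoplasmic p65 intensity ratio per well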); settings: HUVEC TNFa-induced p65 nuclear translocation; cell count: measured here: nuclei count (cytotoxicity indicator), at 2.08 µM; inhibition: at 2 µM, stronger effect = higher value, 0% TNFa-plus-vehicle, 100% no-TNFa wells
[2] = inhibitors of mutant huntingtin aggregation, primary screen, imaging, exon1htt(103Q)mCFP cells, high-content imaging (AID 483;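 active = visual image review flags a hit and inhibition of aggregation exceeds 20%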;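 note: compound exposure lasted 3 days before fixation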;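 for nuclei count: percent of the per-plate median nuclei count of sample wells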); settings: exon1htt(103Q)mCFP cell line, aggregate imaging, at 2 µM; inhibition of aggregation: stronger effect = higher value; nuclei count: measured here: cell count, toxicity
[3] = inhibitors of E-selectin induction by TNFa, primary screen, imaging, HUVEC, immunofluorescence, MLSMR starter and 10KST1 sets (AID 487;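 active = visually confirmed hit in the image check and inhibition above 20%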;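 for inhibition: signal is fraction of cell area covered by stained E-selectin grains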;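 for nuclei count: 100% = median nuclei count of all wells on the same plate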); settings: HUVEC TNFalpha-induced E-selectin immunofluorescence imaging, at 2 µM; inhibition: stronger effect = higher value; nuclei count: measured here: cell number, toxicity
[4] = target: Voltage-gated potassium channel subunit beta-2 (Rattus norvegicus) (UniProt P62483); experiment: KvBeta enzyme negative modulators, primary screen, biochemical, NADPH fluorescence (AID 622;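 active = fluorescence slope higher than the sample average by over 3 SD, cut at about -0.22 in these data, passing the limit was not always enough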;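 note: slope of raw intensity against log time taken from 70 to 1610 s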); settings: recombinant KvBeta, 4-cyanobenzaldehyde reduction, at 10 µM, stronger effect = higher value
Chain of Voltage-gated potassium channel subunit beta-2 (Rattus norvegicus) (P62483 whole entry, looked up): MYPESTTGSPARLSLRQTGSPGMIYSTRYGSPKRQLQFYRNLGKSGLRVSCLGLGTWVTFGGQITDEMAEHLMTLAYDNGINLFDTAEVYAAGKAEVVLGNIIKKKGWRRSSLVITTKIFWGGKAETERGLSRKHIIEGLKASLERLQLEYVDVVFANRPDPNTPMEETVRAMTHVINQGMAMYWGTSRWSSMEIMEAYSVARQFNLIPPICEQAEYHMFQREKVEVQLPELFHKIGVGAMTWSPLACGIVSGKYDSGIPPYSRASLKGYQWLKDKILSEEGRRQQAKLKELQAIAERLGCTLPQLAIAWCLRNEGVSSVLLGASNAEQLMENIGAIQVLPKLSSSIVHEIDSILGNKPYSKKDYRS

[5] = target: Voltage-gated potassium channel subunit beta-2 (Rattus norvegicus) (UniProt P62483); experiment: KvBeta positive modulators, primary screen, biochemical, NADPH fluorescence (AID 623;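 active = NADPH fluorescence slope more negative than the mean of all samples by about 3 SD, 99.7% confidence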;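 note: fluorescence intensity change per second fitted from 20 to 320 s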); settings: Recombinant KvBeta, NADPH fluorescence decrease slope, 10 min; at 10 µM; stronger effect = lower value
[6] = target: Alpha-2C adrenergic receptor (Homo sapiens) (UniProt P18825); experiment: modulators of alpha2C/GIRK thallium flux, primary screen, cell-based, HEK293 alpha2C/GIRK1/2 (AID 624;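 active = fluorescence slope after compound addition differing from the mean of all screened samples at 99.7% confidence, in either direction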;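 note: slope of fluorescence ratio to pre-addition baseline per second over 15 to 24 s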); settings: thallium flux BTC fluorescence, at 10 µM, actives lie on both sides
Chain of Alpha-2C adrenergic receptor (Homo sapiens) (P18825 whole entry, looked up): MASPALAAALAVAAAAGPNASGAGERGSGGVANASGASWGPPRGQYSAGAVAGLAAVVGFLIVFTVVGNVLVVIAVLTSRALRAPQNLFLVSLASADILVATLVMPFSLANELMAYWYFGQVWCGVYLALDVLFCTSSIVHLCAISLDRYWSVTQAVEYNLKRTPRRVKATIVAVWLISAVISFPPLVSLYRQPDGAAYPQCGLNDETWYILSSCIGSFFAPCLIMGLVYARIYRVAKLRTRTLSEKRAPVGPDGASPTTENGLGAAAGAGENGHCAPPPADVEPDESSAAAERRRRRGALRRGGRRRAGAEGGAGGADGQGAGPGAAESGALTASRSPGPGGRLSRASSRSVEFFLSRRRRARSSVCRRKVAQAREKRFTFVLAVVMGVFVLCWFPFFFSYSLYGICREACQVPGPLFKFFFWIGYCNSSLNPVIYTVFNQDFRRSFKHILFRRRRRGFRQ

[7] = inhibitors of Sendai virus-induced IRF3 signaling, primary screen, TLR/RLR signaling modifier project, cell-based, Sendai virus stimulus, luciferase, 10K MLSCN set (AID 602276;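 active = inhibition at or above 50% at 10 µM; inactive = inhibition below 50%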;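 note: firefly luciferase from ISG56 promoter only with Renilla not read in this screen; 0% = Sendai virus plus DMSO and 100% = medium plus DMSO without virus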); settings: HEK293 RL24 IRF3 luciferase reporter, at 10 µM, stronger effect = higher value
[8] = inhibitors of poly I:C-induced TLR3 signaling, primary screen, cell-based, poly I:C stimulus, luciferase, 10K MLSCN set (AID 602277); settings: HEK293-TLR3 RL24 IRF3 luciferase reporter, at 10 µM, stronger effect = higher value

SMILES	cell count [1]	inhibition [1]	inhibition of aggregation [2]	nuclei count [2] [%]	inhibition [3]	nuclei count [3] [%]	fluorescence slope [4]	NADPH fluorescence slope [5]	slope [6]	inhibition [7]	inhibition [8]
O=C(C1CC1)N1CCC(c2nc(-c3ccc(S(=O)(=O)NCC4CCCO4)cc3)no2)CC1 (configuration not stated)	334	-3% (inactive)	-20.7% (inactive)	143	-43.6% (inactive)	91.9	-0.491 (inactive)	3.5e-06 (inactive)	0.00666 (inactive)	-27.5% (inactive)	-49.4% (inactive)
Fc1ccc(-c2ccc(-c3nn4c(-c5ccco5)nnc4s3)o2)cc1	243	-2.4% (inactive)	1.7% (inactive)	92.7	-25.8% (inactive)	101	-0.394 (inactive)	-3e-05 (inactive)	0.00935 (inactive)	-5.55% (inactive)	-13.1% (inactive)
CC1CN(S(=O)(=O)c2ccc(Cl)c(C(F)(F)F)c2)CC(C)O1 (configuration not stated)	390	6.1% (inactive)	-1.4% (inactive)	105	0.5% (inactive)	110	-0.31 (inactive)	-4e-05 (inactive)	0.0059 (inactive)	7.15% (inactive)	0.275% (inactive)
CC1CCCN(C(=O)c2cc3c(-c4ccc(Cl)cc4)nn(C)c3s2)C1 (configuration not stated)	749	-1.7% (inactive)	-30.1% (inactive)	104	-30.2% (inactive)	111	-0.607 (inactive)	-5.2e-06 (inactive)	0.00725 (inactive)	7.9% (inactive)	45.2% (inactive)
CC(=O)Nc1ccc(N=Cc2ccc[nH]2)cc1	362	3.4% (inactive)	-8.9% (inactive)	108	9.1% (inactive)	99.4	-0.264 (inactive)	-1.6e-05 (inactive)	0.00576 (inactive)	9.12% (inactive)	-21% (inactive)
COc1ccccc1Nc1nc2ccccc2[nH]1	654	4.7% (inactive)	4.6% (inactive)	94.6	-12.4% (inactive)	96.8	-0.427 (inactive)	-3.7e-06 (inactive)	0.00559 (inactive)	-19.5% (inactive)	-54.9% (inactive)
Cc1ccc(S(=O)(=O)N2CCC(C(=O)NCCN3CCCCCC3)CC2)cc1	768	-9.5% (inactive)	-2.1% (inactive)	102	-87.4% (inactive)	110	-0.456 (inactive)	-6.3e-05 (inactive)	0.00469 (inactive)	11.2% (inactive)	32.9% (inactive)
